# Env fusion inh – inhibitors of HIV-1 Env-driven cell-cell fusion, primary screen, HeLa-JRFL effector, CEM21 target cells, luciferase. actives 1.1% (n = 360,000). inhibition, % at 12.3 µM;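 active = mean replicate inhibition score of at least 50 and every replicate individually at or above 50; inconclusive = only one of the two criteria met; inactive = mean below 50 and not all replicates reaching 50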;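 note: 0% = plate neutral controls and 100% = maraviroc near 300 nM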
# EWS-Fli inh – EWS/Fli-driven NR0B1 reporter inhibitors, primary screen, A673 cells, NR0B1 luciferase, luminescence, MLPCN library; viability-normalised; inhibition, % at 12.6 µM; actives 0.67% (n = 350,000); AID 651661, 2012;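 active = mean inhibition of at least 50% after viability correction, with every replicate also passing that limit; inconclusive = mean reaches 50% but only one of two replicates passes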;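 note: firefly luciferase signal divided by Alamar Blue viability fluorescence both relative to DMSO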
# PAX8 inh HTS – inhibitors of PAX8-driven TPO luciferase reporter, primary screen, RMG-I cells, single concentration; actives 1.2% (n = 360,000); SteadyGlo, 24 h; inhibition, % at 12.6 µM; AID 652154, 2013;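 active = mean replicate inhibition at least 60% with every replicate also reaching 60%; inconclusive = only one of the two criteria is met; inactive = mean below 60% and not all replicates reaching 60%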;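 note: luciferase light reporting Pax8 driven TPO promoter activity; plate controls were median of neutral control wells for no effect and mitoxantrone controls for full effect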
# FXN GAA850 act – FXN promoter activators, primary screen, cell-based, luciferase luminescence, HEK293 lucGAA850 | HEK293 lucGAA850 FXN promoter luciferase reporter, 24 h; percent of 10 µM SAHA response | activation, % at 6 µM | actives 0.56% (n = 360,000);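 active = activation above the average of all compounds screened plus 3 SD, cutoff fixed separately per campaign, cut at about 7.5% in these data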;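 note: 0% = DMSO wells and 100% = 10 µM SAHA wells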
# F508del corr – F508del CFTR correction, initial screen, CFBE line, single point | CFBE cells, YFP halide quenching; stimulated with forskolin plus potentiator P3; % fluorescence drop versus neutral controls | activity (quench increase), % at 7.58 µM | actives 0.36% (n = 350,000);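 active = mean added fluorescence quench of at least 8% versus neutral control, with both replicates also reaching 8%; inconclusive = only one of the mean or replicate conditions met; inactive = mean below 8% and not both replicates reaching 8%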;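 note: cells transiently co-express mutant CFTR-F508del with the halide-sensitive YFP; corrector assay measuring rescue of mutant channel to the surface after 24 h compound exposure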
# * marks the source's active call; other numbers are inactive results; ? = inconclusive; nt = no result shown; ! = not confirmed by another sample; [ ] = remark or other dose. A selection: hits, their analogues and other compounds. The true share with any hit is near 2.5%.
SMILES,Env fusion inh,EWS-Fli inh,PAX8 inh HTS,FXN GAA850 act,F508del corr
C[C@@H]1CN([C@H](C)CO)C(=O)CCCn2nncc2CO[C@H]1CN(C)C(=O)Nc1ccc(-c2cccs2)cc1,nt,0.7,70.1*,nt,0.4
C[C@@H]1CCCCO[C@@H](CN(C)Cc2ccc(Cl)c(Cl)c2)[C@H](C)CN([C@@H](C)CO)C(=O)c2cc(NC(=O)Nc3ccc(C(F)(F)F)cc3)ccc2O1,-4.9[16.7 µM],-8.1,91.0*,nt,-2.1
C[C@H](CO)N1C[C@H](C)[C@H](CN(C)Cc2ccc(-c3ccccc3)cc2)Oc2ccc(N(C)C)cc2C1=O,nt,6.9,1.9,nt,-2.3
O=c1[nH]c2ccccc2c2ccccc12,-10.4,nt,-56.3,4.7,nt
O=C(Cc1ccc(NC(=O)C2CCN(C(=O)C3CCCCC3)CC2)cc1)Nc1ccc(C(=O)N2CCOCC2)cc1,13.0,9.1,67.6*,0.2,-1.4
CC(C)NC(=O)Nc1ccc2c(c1)C(=O)N([C@@H](C)CO)C[C@@H](C)[C@@H](CN(C)C(=O)c1ccccc1)OCCCC[C@@H](C)O2,19.6[16.7 µM],-2.1,-1.0,nt,0.1
CCCCNC(=O)C[C@@H]1C[C@@]2(C(=O)OC)CCCCC=C2N(Cc2ccco2)C1=O,-10.3,7.2,7.1,nt,-0.8
C[C@@H]1CC[C@H]2C(=O)N3[C@@H](CC[C@@H](C)[C@@H]3c3ccc(Br)cc3)C(=O)N2[C@H]1c1ccc(Br)cc1,77.3*,7.4,27.9,6.0,3.3
O=S(=O)(c1ccccc1F)N1CCCCN2[C@@H](CO)[C@@H](c3ccc(-c4ccncc4)cc3)[C@@H]2C1,nt,3.5,-12.9,nt,2.5
O=C(NCCc1ccccc1)C(c1cccs1)N(C(=O)CCl)c1ccc(Cl)cc1 (centres undefined),13.7,nt,110.7*,-9.0,nt
COc1cccc(-c2ccc(C3[C@@H]4CN(S(=O)(=O)c5cccc(OC)c5)C[C@H]3N4)cc2)c1 (some centres undefined),nt,2.9,-12.5,nt,21.4*!
COC(=O)C[C@@H]1C[C@H]2c3cc(NC(=O)Nc4ccc(F)cc4)ccc3O[C@H]2[C@H](CO)O1,13.9[16.7 µM],-3.0,-9.0,nt,0.8
O=C(NCCCN1CCC(Cc2ccccc2)CC1)C1CC(=O)N(C2CCCCCC2)C1 (centres undefined),55.3*,nt,nt,0.6,nt
O=C(CS(=O)(=O)c1ccccc1)Nc1ncc([N+](=O)[O-])s1,4.0,4.1,-30.4,0.4,-2.0
C[C@H](CO)N1C[C@H](C)[C@H](CN(C)C(=O)NC2CCCC2)Oc2cc(C#Cc3ccc(F)cc3)ccc2S1(=O)=O,63.3*[16.7 µM],27.6,nt,nt,9.7*
CC(=O)Cn1ncc(Br)c(Br)c1=O,-271.2,30.5,83.7*,1.4,-7.2
Cc1ccc(S(=O)(=O)N(C)C[C@@H]2OCCCC[C@H](C)Oc3ccc(N(C)C)cc3C(=O)N([C@@H](C)CO)C[C@@H]2C)cc1,-7.3[16.7 µM],-3.7,72.9*,nt,0.4
CCCC(=O)Nc1ccc2c(c1)OC[C@H](C)N(C(=O)CN(C)C)C[C@H](C)[C@H](OC)CN(C)C2=O,?,-2.9,-6.6,nt,-2.1
Clc1ccc(NNc2ccnc3cc(Cl)ccc23)cc1,31.2,nt,nt,-2.8,nt
O=C(O)C[C@@H]1CC[C@H](NC(=O)c2ccncc2)[C@@H](CO)O1,-0.9[16.7 µM],-8.6,1.1,nt,1.8
CCCCc1nnc(NC(=O)CN(C)S(=O)(=O)c2ccc(C)cc2)s1,-10.1,nt,7.9,1.2,0.4
COc1cccc(-c2ccc3c(c2)[C@H]2[C@H](CCN2Cc2ccccc2OC)[C@H](CO)N3)c1,nt,4.2,42.0,nt,1.5
CCOc1cc2c(cc1O)CCC1C2CCC2(C)C(O)CCC12 (centres undefined),-196.8,54.5*,15.2,-1.0,3.2
O=C(Nc1ccc(O)c(-c2nc3ccccc3o2)c1)C1(c2ccc([N+](=O)[O-])cc2)CCCC1,55.1*,nt,9.6,-1.1,nt
O=C(CSc1nc2ccccc2c(=O)n1CCCO)NCc1ccccc1,-40.0,nt,nt,1.7,nt
SMILES,Env fusion inh,EWS-Fli inh,PAX8 inh HTS,FXN GAA850 act,F508del corr
Cc1ccc(S(=O)(=O)N(C)C[C@@H]2Oc3ccc(NC(=O)C4CC4)cc3C(=O)N([C@@H](C)CO)C[C@H]2C)cc1,nt,3.0,2.5,nt,3.0
C[C@@H]1CN([C@H](C)CO)C(=O)c2cc(NC(=O)Nc3ccc(C(F)(F)F)cc3)ccc2O[C@@H](C)CCCCO[C@@H]1CN(C)C(=O)Cc1ccccc1,-5.8[16.7 µM],-3.6,71.9*,nt,2.7
COc1cc(-c2noc(C)c2/C=C/c2ccc(OC(C)=O)cc2)cc(OC)c1OC,nt,63.8*,69.3*,1.0,3.0
CCOc1ccc(-c2nnc3n2N=C(c2ccc(OC)cc2)CS3)cc1,-67.9,nt,23.9,4.0,nt
Cc1ccc(S(=O)(=O)Nc2ccc3c(c2)CC(=O)N([C@@H](C)CO)C[C@H](C)[C@@H](CN(C)Cc2ccc(-c4ccccc4)cc2)O3)cc1,75.2*[16.7 µM],13.8,nt,nt,1.1
O=C1/C(=N\S(=O)(=O)c2cccs2)C([n+]2ccccc2)=C([O-])c2ccccc21,9.4,-9.5,78.3*,-7.0,-7.7
COCC(=O)Nc1ccc2c(c1)OC[C@@H](C)N(C(=O)CC1CC1)C[C@H](C)[C@H](OC)CN(C)C2=O,nt,-6.2,nt,nt,2.3
C=CCn1c(SCC(=O)NCc2ccc3c(c2)OCO3)nc2scc(-c3ccccc3)c2c1=O,119.4*,nt,18.8,3.9,nt
C[C@H]1CN([C@@H](C)CO)C(=O)c2cc(C#CCN(C)C)cnc2O[C@@H]1CN(C)S(=O)(=O)c1ccccc1,-2.0[16.7 µM],-16.6,nt,nt,0.8
C[C@H]1CN([C@@H](C)CO)S(=O)(=O)c2ccc(C#Cc3ccc(F)cc3)cc2O[C@@H]1CN(C)C(=O)CN(C)C,9.1[16.7 µM],66.9*,nt,nt,-3.9
CC(=NNC(=S)N1CCCC1)c1ccccn1,33.1,46.2,49.9,5.6,-15.8
O=C(Nc1cccc(O)c1)C(=O)Nc1ccccn1,nt,7.7,67.5*,0.6,-1.8
Cc1ncc(CO)c(/C=N/Nc2ccc(C(F)(F)F)cn2)c1O,25.6,1.5,31.6,-5.6,12.3*
Cc1cccc([C@@H]2[C@@H]3C(=O)N(Cc4ccccc4)C(=O)[C@@H]3[C@]3(Cc4ccccc4)C(=O)N(c4ccc(C(F)(F)F)cc4)C(=O)N23)c1,63.8*,0.8,18.0,1.8,1.0
O=C(CSc1nnc(-c2ccccc2)c(-c2ccccc2)n1)NCc1ccco1,-1.9,nt,nt,-2.1,nt
O=C(Nc1cccc(-c2ccc(N3CCCCC3)nn2)c1)C(F)(F)F,68.5*,nt,94.7*,-6.2,-2.6
O=C(C[C@H]1C[C@H]2c3cc(NC(=O)C4CCOCC4)ccc3O[C@H]2[C@@H](CO)O1)NCc1ccccn1,-20.3[16.7 µM],1.8,-10.8,nt,1.3
CC(=O)N1CC2(C1)[C@@H](c1ccc(-c3ccccc3C)cc1)[C@@H](CO)N2C(C)=O,nt,4.9,-5.8,nt,0.7
O=C(C[C@@H]1CC[C@H]2[C@@H](COC[C@H](O)CN2Cc2cccc(-c3ccncc3)c2)O1)N1CCN(c2ccccc2)CC1,nt,12.5,0.1,nt,2.2
CC(=NNC(=S)SCc1ccccc1)c1ccccn1,78.6*,-5.2,4.8,-2.8,5.5
Cc1ccc(C(=O)NCC(=O)OCC(=O)NC(C)c2ccccc2)s1 (centres undefined),25.8,-8.3,-4.5,1.5,14.7*
